In article PMC7862700, “An all-to-all approach to the identification of sequence-specific readers for epigenetic DNA modifications on cytosine”:

Columns and labels:
Test in all cases: DAPPL (digital affinity profiling via proximity ligation, sequencing); 10 mM Tris-HCl pH 7.5, 50 mM NaCl, 1 mM DTT, 4% glycerol, room temperature, 30 min; GST-TFs on glutathione beads, 16-mer random dsDNA library, 0.1% formaldehyde crosslink after washing; high values mean tight binding
FLI1 = molecular target: T1, FLI1 (Homo sapiens, UniProt Q01543 1-452); details: protein: recombinant; tags: N-terminal GST; dsDNA, one strand shown
T1 sequence: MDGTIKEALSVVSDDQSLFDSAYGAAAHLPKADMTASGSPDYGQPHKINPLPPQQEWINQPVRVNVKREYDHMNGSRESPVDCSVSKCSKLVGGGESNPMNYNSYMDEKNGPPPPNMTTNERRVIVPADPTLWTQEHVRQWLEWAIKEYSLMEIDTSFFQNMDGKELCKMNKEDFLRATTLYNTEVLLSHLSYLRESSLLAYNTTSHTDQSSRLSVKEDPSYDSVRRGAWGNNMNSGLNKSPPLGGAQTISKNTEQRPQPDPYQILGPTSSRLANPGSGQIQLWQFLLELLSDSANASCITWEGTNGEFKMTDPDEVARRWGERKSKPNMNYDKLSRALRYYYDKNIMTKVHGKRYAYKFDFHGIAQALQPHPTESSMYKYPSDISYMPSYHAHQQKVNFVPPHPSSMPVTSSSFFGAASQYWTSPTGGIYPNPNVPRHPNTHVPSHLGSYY
Summary of the method: (§1)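 Binding signal is defined as a hexamer's read frequency for one factor over its frequency for the tag-only sample. To obtain reads, GST-fused human transcription factors were expressed in yeast, captured on glutathione beads, barcoded with DNA and pooled with that sample. Pools met 200 nmole of a 16-mer random double-stranded DNA library in Tris/NaCl/DTT/glycerol buffer for 30 min at room temperature before washing, 0.1% formaldehyde crosslinking, proximity ligation (BsaI/T4 ligase, 1 h, 37 °C), PCR and Illumina NextSeq500 sequencing.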

ELK1 = molecular target: T2, ELK1 (Homo sapiens, UniProt P19419 1-428); details: protein: recombinant; tags: N-terminal GST; dsDNA, one strand shown
T2 sequence: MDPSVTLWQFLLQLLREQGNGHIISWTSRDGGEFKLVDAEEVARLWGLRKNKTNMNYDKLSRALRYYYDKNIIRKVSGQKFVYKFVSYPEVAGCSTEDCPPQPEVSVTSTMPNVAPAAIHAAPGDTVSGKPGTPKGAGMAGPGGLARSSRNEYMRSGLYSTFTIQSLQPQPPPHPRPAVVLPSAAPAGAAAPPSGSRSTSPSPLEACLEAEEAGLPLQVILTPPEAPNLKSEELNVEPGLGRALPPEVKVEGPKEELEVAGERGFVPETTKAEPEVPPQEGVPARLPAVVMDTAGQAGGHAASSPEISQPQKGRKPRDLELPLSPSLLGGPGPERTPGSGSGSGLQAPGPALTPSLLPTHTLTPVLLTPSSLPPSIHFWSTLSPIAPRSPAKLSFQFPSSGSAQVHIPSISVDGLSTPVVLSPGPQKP
Summary of the method: as §1

GABPA = molecular target: T3, GABPA (Homo sapiens, UniProt Q06546 1-454); details: protein: recombinant; tags: N-terminal GST; dsDNA, one strand shown
T3 sequence: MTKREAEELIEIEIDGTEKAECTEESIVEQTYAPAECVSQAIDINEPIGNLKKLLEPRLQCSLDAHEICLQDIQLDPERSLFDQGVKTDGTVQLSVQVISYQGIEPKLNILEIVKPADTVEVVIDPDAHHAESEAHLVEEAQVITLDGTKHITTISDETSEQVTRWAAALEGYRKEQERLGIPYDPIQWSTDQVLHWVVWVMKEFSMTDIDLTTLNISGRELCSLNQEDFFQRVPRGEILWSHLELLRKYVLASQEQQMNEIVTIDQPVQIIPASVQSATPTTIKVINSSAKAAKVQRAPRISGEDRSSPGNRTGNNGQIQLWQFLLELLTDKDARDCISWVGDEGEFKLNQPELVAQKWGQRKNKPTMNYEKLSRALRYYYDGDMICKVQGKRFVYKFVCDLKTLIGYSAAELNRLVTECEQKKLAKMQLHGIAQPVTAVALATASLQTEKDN
Summary of the method: as §1

ERG = molecular target: T4, ERG (Homo sapiens, UniProt P11308 1-479); details: protein: recombinant; tags: N-terminal GST; dsDNA, one strand shown
T4 sequence: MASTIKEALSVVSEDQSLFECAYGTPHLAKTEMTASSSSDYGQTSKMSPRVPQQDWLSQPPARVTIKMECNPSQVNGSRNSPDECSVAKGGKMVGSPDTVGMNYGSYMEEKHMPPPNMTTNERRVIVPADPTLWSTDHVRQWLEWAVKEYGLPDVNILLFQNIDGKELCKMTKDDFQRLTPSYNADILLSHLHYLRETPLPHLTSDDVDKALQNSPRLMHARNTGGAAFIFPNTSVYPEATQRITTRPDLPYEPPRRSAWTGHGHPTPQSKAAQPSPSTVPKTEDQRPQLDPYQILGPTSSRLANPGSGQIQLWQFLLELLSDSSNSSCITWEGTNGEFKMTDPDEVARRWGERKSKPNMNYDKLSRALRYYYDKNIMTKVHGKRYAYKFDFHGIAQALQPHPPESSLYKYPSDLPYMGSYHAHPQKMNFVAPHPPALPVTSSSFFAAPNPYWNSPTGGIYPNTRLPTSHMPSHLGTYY
Summary of the method: as §1

ELF1 = ELF1 (Homo sapiens, UniProt P32519 1-619); details: protein: recombinant; tags: N-terminal GST; dsDNA, one strand shown
Sequence of ELF1 (P32519 whole entry): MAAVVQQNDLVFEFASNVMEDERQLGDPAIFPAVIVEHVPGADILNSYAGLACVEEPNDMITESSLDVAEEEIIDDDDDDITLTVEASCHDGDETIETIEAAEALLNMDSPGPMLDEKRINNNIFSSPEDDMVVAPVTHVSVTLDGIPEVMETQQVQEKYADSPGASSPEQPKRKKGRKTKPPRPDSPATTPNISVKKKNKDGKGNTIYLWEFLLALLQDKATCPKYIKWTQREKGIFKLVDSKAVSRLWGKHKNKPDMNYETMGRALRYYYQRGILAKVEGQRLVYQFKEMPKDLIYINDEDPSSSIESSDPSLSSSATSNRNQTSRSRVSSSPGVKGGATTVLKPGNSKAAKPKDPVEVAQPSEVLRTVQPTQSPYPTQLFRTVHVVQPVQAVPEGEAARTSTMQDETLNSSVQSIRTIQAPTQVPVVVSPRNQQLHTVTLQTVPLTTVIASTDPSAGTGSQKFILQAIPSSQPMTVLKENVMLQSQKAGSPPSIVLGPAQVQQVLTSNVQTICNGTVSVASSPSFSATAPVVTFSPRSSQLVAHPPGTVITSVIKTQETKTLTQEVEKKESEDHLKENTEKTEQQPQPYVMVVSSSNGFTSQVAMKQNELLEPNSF
Summary of the method: as §1

EHF = molecular target: T5, EHF (Homo sapiens, UniProt Q9NZC4 1-300); details: protein: recombinant; tags: N-terminal GST; dsDNA, one strand shown
T5 sequence: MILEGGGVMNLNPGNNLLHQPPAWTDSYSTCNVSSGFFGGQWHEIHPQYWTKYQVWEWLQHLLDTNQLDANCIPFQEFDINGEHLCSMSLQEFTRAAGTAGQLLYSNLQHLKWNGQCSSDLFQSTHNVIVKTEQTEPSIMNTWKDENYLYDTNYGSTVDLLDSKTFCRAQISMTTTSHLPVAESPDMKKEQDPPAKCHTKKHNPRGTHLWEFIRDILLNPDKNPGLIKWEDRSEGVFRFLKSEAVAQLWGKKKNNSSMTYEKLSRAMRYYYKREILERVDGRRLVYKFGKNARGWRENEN
Summary of the method: as §1

SPI1 = SPI1 (Homo sapiens, UniProt P17947 1-270); details: protein: recombinant; tags: N-terminal GST; dsDNA, one strand shown
Summary of the method: as §1

SPIB = SPIB (Homo sapiens, UniProt Q01892 1-262); details: protein: recombinant; tags: N-terminal GST; dsDNA, one strand shown
Sequence of SPIB (Q01892 whole entry): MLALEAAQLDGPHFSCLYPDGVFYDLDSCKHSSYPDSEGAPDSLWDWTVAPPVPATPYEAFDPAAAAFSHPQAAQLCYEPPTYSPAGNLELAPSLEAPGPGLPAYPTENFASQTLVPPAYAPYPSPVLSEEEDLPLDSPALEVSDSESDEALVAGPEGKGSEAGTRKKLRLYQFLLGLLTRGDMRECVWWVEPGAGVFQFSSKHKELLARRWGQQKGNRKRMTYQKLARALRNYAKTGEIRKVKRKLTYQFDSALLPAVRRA
Summary of the method: as §1

ELK3 = molecular target: T6, ELK3 (Homo sapiens, UniProt P41970 1-407); details: protein: recombinant; tags: N-terminal GST; dsDNA, one strand shown
T6 sequence: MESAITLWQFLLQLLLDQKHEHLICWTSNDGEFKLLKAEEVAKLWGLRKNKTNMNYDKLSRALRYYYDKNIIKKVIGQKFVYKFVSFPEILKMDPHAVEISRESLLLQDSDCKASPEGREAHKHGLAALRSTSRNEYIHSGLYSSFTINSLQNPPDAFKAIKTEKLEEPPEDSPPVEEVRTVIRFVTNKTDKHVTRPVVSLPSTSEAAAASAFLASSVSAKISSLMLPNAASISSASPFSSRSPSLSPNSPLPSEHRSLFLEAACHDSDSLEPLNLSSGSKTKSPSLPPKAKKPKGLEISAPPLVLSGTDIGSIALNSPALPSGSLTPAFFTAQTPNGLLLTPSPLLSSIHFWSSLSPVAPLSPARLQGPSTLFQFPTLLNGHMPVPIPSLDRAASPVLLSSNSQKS
Summary of the method: as §1

FEV = molecular target: T7, FEV (Homo sapiens, UniProt Q99581 1-238); details: protein: recombinant; tags: N-terminal GST; dsDNA, one strand shown
T7 sequence: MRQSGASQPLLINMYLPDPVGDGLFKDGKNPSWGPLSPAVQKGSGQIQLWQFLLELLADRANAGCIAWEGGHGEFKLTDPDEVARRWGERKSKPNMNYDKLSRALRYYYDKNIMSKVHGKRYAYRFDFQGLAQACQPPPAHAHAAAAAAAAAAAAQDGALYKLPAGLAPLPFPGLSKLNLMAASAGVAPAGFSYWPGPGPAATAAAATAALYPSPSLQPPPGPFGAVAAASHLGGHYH
Summary of the method: as §1

ETV5 = ETV5 (Homo sapiens, UniProt P41161 1-510); details: protein: recombinant; tags: N-terminal GST; dsDNA, one strand shown
Sequence of ETV5 (P41161 whole entry): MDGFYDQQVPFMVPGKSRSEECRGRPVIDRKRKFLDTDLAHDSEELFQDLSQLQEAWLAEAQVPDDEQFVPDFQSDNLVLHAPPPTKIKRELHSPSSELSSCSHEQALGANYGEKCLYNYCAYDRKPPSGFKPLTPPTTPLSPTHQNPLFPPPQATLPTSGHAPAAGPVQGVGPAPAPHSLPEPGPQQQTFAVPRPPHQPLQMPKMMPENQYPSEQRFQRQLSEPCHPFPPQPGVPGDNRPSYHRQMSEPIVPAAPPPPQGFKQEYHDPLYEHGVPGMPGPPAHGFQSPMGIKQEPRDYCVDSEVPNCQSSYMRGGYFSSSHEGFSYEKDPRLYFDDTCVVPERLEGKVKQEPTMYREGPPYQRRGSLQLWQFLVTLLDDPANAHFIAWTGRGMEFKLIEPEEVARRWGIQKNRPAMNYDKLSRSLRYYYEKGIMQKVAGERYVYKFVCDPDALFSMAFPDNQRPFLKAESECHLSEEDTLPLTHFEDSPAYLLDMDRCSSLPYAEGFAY
Summary of the method: as §1

HSF1 = HSF1 (Homo sapiens, UniProt Q00613 1-529); details: protein: recombinant; tags: N-terminal GST; chain copies: 3; dsDNA, one strand shown
Sequence of HSF1 (Q00613 whole entry): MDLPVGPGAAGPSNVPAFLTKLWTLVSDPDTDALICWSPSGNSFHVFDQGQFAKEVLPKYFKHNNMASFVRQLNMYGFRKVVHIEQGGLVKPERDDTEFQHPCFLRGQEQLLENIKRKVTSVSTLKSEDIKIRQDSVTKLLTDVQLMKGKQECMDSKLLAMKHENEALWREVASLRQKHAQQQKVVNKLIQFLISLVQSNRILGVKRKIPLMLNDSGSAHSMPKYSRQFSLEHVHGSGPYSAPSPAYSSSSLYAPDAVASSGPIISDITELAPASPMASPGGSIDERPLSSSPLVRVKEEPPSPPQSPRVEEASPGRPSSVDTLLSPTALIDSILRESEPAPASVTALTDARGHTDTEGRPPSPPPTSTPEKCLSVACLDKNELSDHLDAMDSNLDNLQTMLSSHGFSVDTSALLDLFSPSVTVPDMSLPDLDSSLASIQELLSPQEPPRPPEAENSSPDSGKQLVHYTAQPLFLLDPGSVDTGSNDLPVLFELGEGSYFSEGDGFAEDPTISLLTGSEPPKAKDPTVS
Summary of the method: as §1

SPIC = molecular target: T8, SPIC (Homo sapiens, UniProt Q8N5J4 1-248); details: protein: recombinant; tags: N-terminal GST; dsDNA, one strand shown
T8 sequence: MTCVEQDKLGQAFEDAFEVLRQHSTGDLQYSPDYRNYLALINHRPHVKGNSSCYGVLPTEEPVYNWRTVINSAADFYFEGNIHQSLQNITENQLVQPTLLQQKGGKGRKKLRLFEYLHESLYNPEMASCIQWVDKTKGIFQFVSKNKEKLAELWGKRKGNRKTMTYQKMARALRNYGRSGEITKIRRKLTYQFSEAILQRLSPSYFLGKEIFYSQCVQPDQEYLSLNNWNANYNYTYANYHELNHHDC
Summary of the method: as §1

ELF4 = ELF4 (Homo sapiens, UniProt Q99607 1-663); details: protein: recombinant; tags: N-terminal GST; dsDNA, one strand shown
Sequence of ELF4 (Q99607 whole entry): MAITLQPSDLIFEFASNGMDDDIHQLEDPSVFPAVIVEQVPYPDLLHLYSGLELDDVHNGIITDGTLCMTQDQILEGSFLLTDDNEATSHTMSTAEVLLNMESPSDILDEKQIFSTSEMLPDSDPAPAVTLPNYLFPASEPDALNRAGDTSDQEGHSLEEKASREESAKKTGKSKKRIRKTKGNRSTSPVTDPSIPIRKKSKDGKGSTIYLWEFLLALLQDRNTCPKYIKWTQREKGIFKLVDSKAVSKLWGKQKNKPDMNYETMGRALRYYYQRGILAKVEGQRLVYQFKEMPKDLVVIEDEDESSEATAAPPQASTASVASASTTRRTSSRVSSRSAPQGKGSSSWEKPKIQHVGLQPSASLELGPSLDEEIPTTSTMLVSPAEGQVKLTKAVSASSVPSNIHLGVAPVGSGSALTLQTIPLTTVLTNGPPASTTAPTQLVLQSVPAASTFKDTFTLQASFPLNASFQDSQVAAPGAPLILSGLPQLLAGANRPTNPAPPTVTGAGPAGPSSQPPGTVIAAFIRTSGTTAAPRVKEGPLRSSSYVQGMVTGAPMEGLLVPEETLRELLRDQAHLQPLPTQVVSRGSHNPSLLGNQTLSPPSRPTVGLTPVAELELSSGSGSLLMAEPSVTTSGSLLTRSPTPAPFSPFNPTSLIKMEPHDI
Summary of the method: as §1

ELK4 = molecular target: T9, ELK4 (Homo sapiens, UniProt P28324-2 1-405); details: protein: recombinant; tags: N-terminal GST; dsDNA, one strand shown
T9 sequence: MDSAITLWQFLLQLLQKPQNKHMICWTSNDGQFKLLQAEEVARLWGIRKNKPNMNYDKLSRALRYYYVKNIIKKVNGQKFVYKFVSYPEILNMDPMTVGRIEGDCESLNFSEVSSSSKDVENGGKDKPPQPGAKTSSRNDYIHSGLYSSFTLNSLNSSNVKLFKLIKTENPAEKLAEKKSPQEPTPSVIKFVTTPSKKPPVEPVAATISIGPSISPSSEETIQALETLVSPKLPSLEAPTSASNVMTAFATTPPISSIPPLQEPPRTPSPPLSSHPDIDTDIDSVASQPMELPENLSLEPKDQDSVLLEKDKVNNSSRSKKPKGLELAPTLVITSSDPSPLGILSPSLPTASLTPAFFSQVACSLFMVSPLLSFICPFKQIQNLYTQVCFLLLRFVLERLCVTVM
Summary of the method: as §1

ETV2 = molecular target: T10, ETV2 (Homo sapiens, UniProt O00321 1-342); details: protein: recombinant; tags: N-terminal GST; dsDNA, one strand shown
T10 sequence: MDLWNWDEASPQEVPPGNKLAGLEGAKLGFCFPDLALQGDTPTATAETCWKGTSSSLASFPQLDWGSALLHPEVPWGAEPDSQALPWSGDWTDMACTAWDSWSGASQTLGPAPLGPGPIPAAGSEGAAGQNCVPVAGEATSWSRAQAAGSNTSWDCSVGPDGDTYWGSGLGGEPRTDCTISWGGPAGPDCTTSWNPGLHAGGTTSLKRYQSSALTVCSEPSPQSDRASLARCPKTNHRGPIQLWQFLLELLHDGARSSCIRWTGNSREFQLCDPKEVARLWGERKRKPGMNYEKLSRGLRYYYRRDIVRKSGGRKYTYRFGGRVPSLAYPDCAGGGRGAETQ
Summary of the method: as §1

CRX = CRX (Homo sapiens, UniProt O43186 1-299); details: protein: recombinant; tags: N-terminal GST; dsDNA, one strand shown
Sequence of CRX (O43186 whole entry): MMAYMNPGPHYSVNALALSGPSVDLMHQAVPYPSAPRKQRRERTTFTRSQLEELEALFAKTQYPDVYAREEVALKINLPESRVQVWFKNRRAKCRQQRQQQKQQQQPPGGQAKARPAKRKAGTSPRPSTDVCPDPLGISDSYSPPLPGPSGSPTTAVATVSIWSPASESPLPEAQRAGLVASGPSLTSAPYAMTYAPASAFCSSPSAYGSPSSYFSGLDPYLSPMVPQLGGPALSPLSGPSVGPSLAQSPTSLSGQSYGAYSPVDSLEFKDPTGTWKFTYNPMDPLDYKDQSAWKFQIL
Summary of the method: as §1

ETV1 = ETV1 (Homo sapiens, UniProt P50549 1-477); details: protein: recombinant; tags: N-terminal GST; dsDNA, one strand shown
Sequence of ETV1 (P50549 whole entry): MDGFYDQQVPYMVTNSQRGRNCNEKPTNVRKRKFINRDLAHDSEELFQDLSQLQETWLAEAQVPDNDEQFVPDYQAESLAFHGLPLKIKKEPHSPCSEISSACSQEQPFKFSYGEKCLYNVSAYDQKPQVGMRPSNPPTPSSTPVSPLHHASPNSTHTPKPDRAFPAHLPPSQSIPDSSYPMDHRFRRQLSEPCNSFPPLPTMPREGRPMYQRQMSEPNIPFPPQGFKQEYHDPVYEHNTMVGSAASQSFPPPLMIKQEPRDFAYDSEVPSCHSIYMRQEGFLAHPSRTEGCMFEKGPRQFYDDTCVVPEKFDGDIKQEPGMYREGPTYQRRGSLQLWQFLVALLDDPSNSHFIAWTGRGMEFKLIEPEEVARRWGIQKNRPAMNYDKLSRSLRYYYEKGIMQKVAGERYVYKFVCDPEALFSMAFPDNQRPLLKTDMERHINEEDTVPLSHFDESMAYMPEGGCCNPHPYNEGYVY
Summary of the method: as §1

| Sequence | binding signal (FLI1) | binding signal (ELK1) | binding signal (GABPA) | binding signal (ERG) | binding signal (ELF1) | binding signal (EHF) | binding signal (SPI1) | binding signal (SPIB) | binding signal (ELK3) | binding signal (FEV) | binding signal (ETV5) | binding signal (HSF1) | binding signal (SPIC) | binding signal (ELF4) | binding signal (ELK4) | binding signal (ETV2) | binding signal (CRX) | binding signal (ETV1) |
| --- | --- | --- | --- | --- | --- | --- | --- | --- | --- | --- | --- | --- | --- | --- | --- | --- | --- | --- |
| GCCTAT | 1.18 fold enrichment (6-mer frequency, TF over GST control) | 1.3 fold enrichment (6-mer frequency, TF over GST control) | 1.21 fold enrichment (6-mer frequency, TF over GST control) | 1.23 fold enrichment (6-mer frequency, TF over GST control) | 1.39 fold enrichment (6-mer frequency, TF over GST control) | 1.17 fold enrichment (6-mer frequency, TF over GST control) | 1.13 fold enrichment (6-mer frequency, TF over GST control) | 1.21 fold enrichment (6-mer frequency, TF over GST control) | 1.27 fold enrichment (6-mer frequency, TF over GST control) | 1.16 fold enrichment (6-mer frequency, TF over GST control) | 1.3 fold enrichment (6-mer frequency, TF over GST control) | 1.07 fold enrichment (6-mer frequency, TF over GST control) | 1.12 fold enrichment (6-mer frequency, TF over GST control) | 1.18 fold enrichment (6-mer frequency, TF over GST control) | 1.31 fold enrichment (6-mer frequency, TF over GST control) | 1.2 fold enrichment (6-mer frequency, TF over GST control) | 1.3 fold enrichment (6-mer frequency, TF over GST control) | 1.09 fold enrichment (6-mer frequency, TF over GST control) |
| TGCGCG | 1.02 fold enrichment (6-mer frequency, TF over GST control) | 1.05 fold enrichment (6-mer frequency, TF over GST control) | 1.02 fold enrichment (6-mer frequency, TF over GST control) | 1.04 fold enrichment (6-mer frequency, TF over GST control) | 1.02 fold enrichment (6-mer frequency, TF over GST control) | 1.16 fold enrichment (6-mer frequency, TF over GST control) | 1.16 fold enrichment (6-mer frequency, TF over GST control) | 1.06 fold enrichment (6-mer frequency, TF over GST control) | 1.11 fold enrichment (6-mer frequency, TF over GST control) | 1.07 fold enrichment (6-mer frequency, TF over GST control) | 1.07 fold enrichment (6-mer frequency, TF over GST control) | 1.15 fold enrichment (6-mer frequency, TF over GST control) | 1.05 fold enrichment (6-mer frequency, TF over GST control) | 1.05 fold enrichment (6-mer frequency, TF over GST control) | 1.16 fold enrichment (6-mer frequency, TF over GST control) | 1.13 fold enrichment (6-mer frequency, TF over GST control) | – | 1.19 fold enrichment (6-mer frequency, TF over GST control) |
